Source: PubChem BioAssay (NCI)
This is part of a sample that, as a whole, favours compounds with a hit. Of some 79,000 tested, about 15% had one in any assay. The source made the active and inactive calls. No stated cut-off is given here; in the data, active means growth inhibition above about 70%; inactive means the rest.

Key:
[1] = NCI Yeast Anticancer Drug Screen. Data for the rad50 strain (AID 155);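 further: 0% = growth of vehicle-only cultures of the same strain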; conditions: S. cerevisiae rad50 strain growth inhibition; at 50.0 µM; hits give high values
How it was run: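 Yeast carrying a defined DNA repair defect were exposed to test compounds, and growth was compared with vehicle-treated controls to give percent inhibition.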

[2] = NCI Yeast Anticancer Drug Screen. Data for the mec2-1 strain (AID 157); conditions: S. cerevisiae mec2-1 strain, at 50.0 µM, hits give high values
How it was run: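 mec2-1 yeast strain, carrying an alteration in DNA damage repair or cell cycle control, was exposed to compounds; growth inhibition was measured relative to vehicle-treated controls.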

[3] = NCI Yeast Anticancer Drug Screen. Data for the sgs1 mgt1 strain (AID 161);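 further: 0% = growth of cultures given vehicle only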; conditions: S. cerevisiae sgs1 mgt1 strain, at 50.0 µM, hits give high values
How it was run: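 Percent growth inhibition was derived by comparing compound-exposed mutant yeast with vehicle-exposed cultures. The strain carries alterations in DNA damage repair.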

[4] = NCI Yeast Anticancer Drug Screen. Data for the cln2 rad14 strain (AID 165);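 further: 0% = growth equal to vehicle treated cultures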; conditions: S. cerevisiae cln2 rad14 strain, at 50.0 µM, hits give high values
How it was run: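 Yeast carrying cln2 and rad14 alterations (cell cycle control and DNA damage repair) were exposed to compounds. Growth inhibition was measured against vehicle-treated controls.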

[5] = NCI Yeast Anticancer Drug Screen. Data for the bub3 strain (AID 167); conditions: S. cerevisiae bub3 mutant strain, at 50.0 µM, hits give high values
How it was run: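 Compounds were applied to a genetically altered yeast strain carrying a cell-cycle control defect. Growth inhibition was scored against vehicle-treated controls.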

[6] = NCI Yeast Anticancer Drug Screen. Data for the mlh1 rad18 strain (AID 175); conditions: S. cerevisiae mlh1 rad18 strain growth inhibition; at 50.0 µM; hits give high values
How it was run: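 Growth inhibition of the yeast strain was measured after compound exposure and expressed relative to vehicle-treated controls. The strain carries defined defects in DNA damage repair.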

Measured: growth inhibition

CCCCN1CSC(=S)N(CCCC)C1
inactive: [1] 39.5% | [2] 45.5% | [3] 59.2% | [4] -10.4% | [5] 51.4% | [6] 37%

CC(NC(=O)C(CSCc1ccccc1)NC(=O)OCc1ccccc1)C(=O)OCc1ccccc1 (stereo not drawn)
inactive: [1] -38% | [2] -9.7% | [3] -11.2% | [4] 24.4% | [5] -3.05% | [6] 10.8%

NCCCCCC(N)=O
inactive: [1] 45% | [2] 32.5% | [3] 38.8% | [4] 21.2% | [5] 33.5% | [6] 33.1%

COc1ccccc1NC(=O)CC(=O)N1N=C(N(c2ccccc2)c2ccccc2)CC1c1ccccc1 (stereo not drawn)
inactive: [1] 6.75% | [2] -1.1% | [3] -7.15% | [4] 9.8% | [5] 9.6% | [6] 23.1%

CCCCCCCCC(O)C(O)CCCCCCCCOC(=O)CCCCCCCCCCC(O)CCCCCC (stereo not drawn)
inactive: [1] 13.1% | [2] -8.65% | [3] -1.55% | [4] -9.7% | [5] -2.1% | [6] 18.4%

O=[N+]([O-])c1ccc(C2ON2c2ccccc2)cc1 (stereo not drawn) (tested in a mixture with another compound)
inactive: [1] 3.95% | [2] -1.45% | [3] 20.7% | [4] -9.7% | [5] -7.4% | [6] 25.6%

Cc1cc2c(c(S(=O)(=O)c3ccc(Cl)cc3[N+](=O)[O-])c1)NCCC2
inactive: [1] 6.4% | [2] 11% | [3] 8.25% | [4] 15.3% | [5] 15.7% | [6] -0.7%

CCCCCC[C@@H](O)C/C=C\CCCCCCCC(=O)OCC(C)O (stereo partly drawn)
inactive: [1] 22.1% | [2] -2.35% | [3] 8.9% | [4] -30.6% | [5] -2.85% | [6] -20.4%

CCOC(COc1ccc2ccccc2c1)OCC
inactive: [1] -18.6% | [2] 0.5% | [3] 0.55% | [4] -55.7% | [5] 6.9% | [6] -10.1%

CCCCOC(=O)C(=O)/C(=C\n1c(=S)[nH]c2cc(C)ccc21)C(=O)C=C(C)C
inactive: [1] -15.6% | [2] -22% | [3] 3.05% | [4] -22.4% | [5] -10.7% | [6] -28.1%

N#Cc1ccccc1NC(=O)C(=O)C1NC(=S)NC1=O (stereo not drawn)
inactive: [1] 15.4% | [2] -1.75% | [3] 26% | [4] 13.6% | [5] -3.2% | [6] 18.1%

O=C1OCC(O)=C1C(c1ccc(Cl)cc1)c1cc2c(cc1O)OCO2 (stereo not drawn)
inactive: [1] -19.9% | [2] -16.7% | [3] -28.1% | [4] -16.3% | [5] 0.05% | [6] -37.5%

Cc1[nH]c2c(O)ccc(O)c2c1C
inactive: [1] -1.05% | [2] -9.45% | [3] -9.15% | [4] -20.6% | [5] -8% | [6] 4.9%

CCN(CC)CCCNc1ccc2ncn3c4ccc(O)cc4c(=O)c1c23
inactive: [1] -14.8% | [2] -36.3% | [3] -54% | [4] 11.8% | [5] -27.8% | [6] -6.65%

C/C(=N\NC(=S)N(C)C)c1nc2ncccc2[nH]1
inactive: [1] -44.1% | [2] -24.1% | [3] -64.8% | [4] -1.5% | [5] 18.7% | [6] -19.1%

O=C(Nc1ccc(S(=O)(=O)NC2CCCCC2)cc1)OC(c1ccccc1)c1ccccc1
inactive: [1] 21.6% | [2] -0.75% | [3] 18.2% | [4] 13.8% | [5] -6.15% | [6] 1.45%

CC(=O)c1cc2c(cc1C)C(C)(C)CCC2C (stereo not drawn)
inactive: [1] -0.75% | [2] -24.8% | [3] -7.3% | [4] -5% | [5] 7.35% | [6] 2.3%

C(=Nc1ccccc1-c1ccccc1N=Cc1ccccc1)c1ccccc1
inactive: [1] 7.6% | [2] 7.3% | [3] -1.25% | [4] 7.2% | [5] -7.75% | [6] -17.9%

CC(C)CC(C)(O)C#CC(C)(O)CC(C)C (stereo not drawn)
inactive: [1] -1.8% | [2] -25.4% | [3] -12.7% | [4] -31.4% | [5] 4.55% | [6] -22.2%

OC(c1ccccc1)(c1c2ccccc2cc2ccccc12)C1CCC1 (stereo not drawn)
inactive: [1] 16.8% | [2] 20.1% | [3] 0.9% | [4] 9.75% | [5] 13% | [6] -5.65%

CCCN(CCCC(NC(C)=O)C(=O)NCc1ccccc1)C(=O)NC (stereo not drawn)
inactive: [1] -11.1% | [2] -18.8% | [3] -28.4% | [4] 1.2% | [5] -4.65% | [6] -45.3%

CN1CCN(CCNNCCN2CCCC(O)C2)CC1 (stereo not drawn)
inactive: [1] 3.2% | [2] -1.65% | [3] -5.15% | [4] -6.05% | [5] -7.25% | [6] 10.7%

CC(=O)NC1=NC(=O)/C(=C/Cc2cccs2)N1C
inactive: [1] 6.8% | [2] 16.1% | [3] 1.55% | [4] -5.55% | [5] -23.8% | [6] -25.4%

C/C(=N\Nc1cc(C)nc2cc3c(cc12)OCO3)c1cn(C)n(-c2ccccc2)c1=O
inactive: [1] 19.9% | [2] 54.5% | [3] 21.6% | [4] 34.9% | [5] 12.4% | [6] 39.1%

COc1ccc(/C=N/O)cc1OC
inactive: [1] -1.8% | [2] 14.8% | [3] -2.15% | [4] 11.8% | [5] 10.9% | [6] 5.95%

COC(=O)CC(C(C(=O)OC)C(=O)OC)N1C(=O)OCC1c1ccccc1 (stereo not drawn)
inactive: [1] -16.6% | [2] -0.45% | [3] -29.1% | [4] -12.3% | [5] -17.9% | [6] -15.9%

O=C(NCCCN1CCCCCC1)C(c1ccccc1)C1CCCCC1 (stereo not drawn)
inactive: [1] 25.3% | [2] -16.4% | [3] 49.4% | [4] 13.9% | [5] 14.6% | [6] 36.1%

NCCNc1ncnc2ccccc12
inactive: [1] -13.1% | [2] 16.1% | [3] -1.75% | [4] -11.6% | [5] -1.35% | [6] -5.2%

O=C(Nc1nc2c(ncn2C2OC(CO)C(O)C2O)c(=O)[nH]1)c1ccccc1 (stereo not drawn)
inactive: [1] 2.45% | [2] -26.9% | [3] -20.2% | [4] 11.6% | [5] 12.7% | [6] 15.6%

COc1cc(N=Nc2ccc(S(=O)(=O)O)cc2)ccc1N=Nc1ccc2c(S(=O)(=O)O)cccc2c1O
inactive: [1] 15% | [2] -8.05% | [3] 14.3% | [4] 11.4% | [5] 5.8% | [6] 2.15%

O=C(/C=C(/CC(=O)c1ccccc1)C(=O)c1ccccc1)c1ccccc1
inactive: [1] -13.1% | [2] -22.9% | [3] -11.2% | [4] -22.1% | [5] -10.5% | [6] -30.8%

Cc1ccccc1NC(=O)C(C)C
inactive: [1] 28.8% | [2] -5.7% | [3] 4.35% | [4] 11.3% | [5] 15.2% | [6] 7.2%

CCN(CC)C(=O)CCC1(C)OCCO1
inactive: [1] -4.8% | [2] -12.1% | [3] -25.3% | [4] 56.4% | [5] -13.9% | [6] 6.45%

C/C(CC(=O)Nc1cccc(Cl)c1C)=N\NC(=O)c1ccncc1
inactive: [1] 6.05% | [2] -2.3% | [3] -6.2% | [4] -2% | [5] -0.5% | [6] 0.95%

CC(=O)c1sc2c(c1OC(=O)c1cccs1)c(=O)n(-c1ccccc1)c(=S)n2-c1ccccc1
inactive: [1] 22.2% | [2] -4.25% | [3] 10.3% | [4] -15.1% | [5] 23.4% | [6] 3.9%

C/C(CCC1CCCCC1)=N/NC(N)=O
inactive: [1] 14.6% | [2] 15.8% | [3] 5.25% | [4] 14.7% | [5] 12.7% | [6] -18.4%

CC(C)(C)C1=CC(=O)C(C#N)(C(C)(C)C)C1=O (stereo not drawn)
inactive: [1] 11.2% | [2] -5.7% | [3] 7.15% | [4] -36% | [5] 1.6% | [6] 6.55%

CCOC(=O)N1CCN(Cc2cc(=O)n3cc(C)ccc3n2)CC1
inactive: [1] -14.1% | [2] -15.5% | [3] 11.3% | [4] 16.2% | [5] 5.95% | [6] 2.2%
